Experimental data: PMC4336329 (PLoS ONE, 2015)
The campaign covered roughly 310,000 compounds. About 14,000 (4.5%) showed an effect of 50% or more. The effect is printed as a negative number. The full list was thinned out, with strong results kept by preference.

Biological target: human ether-à-go-go-related gene (hERG) potassium channel (human, UniProt Q12809)
Assay: primary screen, population patch clamp on CHO cells stably expressing hERG; higher = less effect of the substance
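Further: peak tail current of the secondary pulse compared with the same well before compound.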

Sequence of human ether-à-go-go-related gene (hERG) potassium channel (Q12809 whole entry, looked up): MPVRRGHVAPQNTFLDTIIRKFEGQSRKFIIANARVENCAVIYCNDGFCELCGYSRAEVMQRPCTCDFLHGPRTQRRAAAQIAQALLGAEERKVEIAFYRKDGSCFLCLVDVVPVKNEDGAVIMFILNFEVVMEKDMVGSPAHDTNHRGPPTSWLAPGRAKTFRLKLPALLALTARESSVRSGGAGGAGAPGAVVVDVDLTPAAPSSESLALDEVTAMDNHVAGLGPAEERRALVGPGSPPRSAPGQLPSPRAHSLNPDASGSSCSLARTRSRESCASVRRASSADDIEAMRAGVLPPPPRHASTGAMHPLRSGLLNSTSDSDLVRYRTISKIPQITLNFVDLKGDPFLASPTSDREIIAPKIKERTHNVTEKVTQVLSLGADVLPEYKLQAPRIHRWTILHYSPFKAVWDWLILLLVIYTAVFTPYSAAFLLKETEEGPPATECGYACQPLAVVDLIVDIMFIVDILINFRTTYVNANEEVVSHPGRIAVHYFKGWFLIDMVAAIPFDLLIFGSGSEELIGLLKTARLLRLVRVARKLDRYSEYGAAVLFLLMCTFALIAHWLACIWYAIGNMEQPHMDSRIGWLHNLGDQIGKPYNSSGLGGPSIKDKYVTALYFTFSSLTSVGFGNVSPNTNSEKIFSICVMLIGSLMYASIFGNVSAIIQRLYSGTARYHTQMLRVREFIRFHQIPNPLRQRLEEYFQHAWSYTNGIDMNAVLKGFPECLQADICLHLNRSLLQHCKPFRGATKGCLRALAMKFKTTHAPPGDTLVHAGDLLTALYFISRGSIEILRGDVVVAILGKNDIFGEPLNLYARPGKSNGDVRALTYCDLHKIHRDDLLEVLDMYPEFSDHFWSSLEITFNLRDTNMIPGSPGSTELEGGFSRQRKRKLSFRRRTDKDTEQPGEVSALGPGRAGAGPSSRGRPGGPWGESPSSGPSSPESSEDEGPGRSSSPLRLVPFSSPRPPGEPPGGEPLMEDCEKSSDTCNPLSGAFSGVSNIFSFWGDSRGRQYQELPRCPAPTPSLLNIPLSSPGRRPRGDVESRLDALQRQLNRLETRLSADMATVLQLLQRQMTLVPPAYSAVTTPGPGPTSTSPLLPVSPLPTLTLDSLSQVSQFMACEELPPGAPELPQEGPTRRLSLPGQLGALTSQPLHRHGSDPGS

| SMILES | hERG current change (%, negative = inhibition) at 10uM |
| --- | --- |
| COc1ccccc1C(=O)C1CCCN(Cc2cccc(OCCO)c2)C1 (stereo not shown) | -19.6% |
| COc1ccc2cc(C(=O)C3CCCN(C(=O)c4csnn4)C3)ccc2c1 (stereo not shown) | -13.2% |
| CC1CCN(C2(O)C(=O)Nc3ccc(Cl)cc32)CC1 (stereo not shown) | 4.26% |
| O=C(c1ccc(F)cc1)N1CCCC(c2ccccc2)C1 (stereo not shown) | 15.8% |
| CC1=NN(C(N)=S)C(=O)C1N=Nc1ccccc1Cl (stereo not shown) | 20.2% |
| CN(C)S(=O)(=O)c1ccc(N2CCCC2)c(C(=O)NCc2cccc(C(F)(F)F)c2)c1 | 4.61% |
| Cc1ccc(OCC(=O)N2CCN(Cc3cccnc3)CC2)cc1.O=C(O)C(=O)O | 17.7% |
| Cc1ccc(NC(=O)Cn2c(=O)cnc3ccccc32)cc1S(=O)(=O)N1CCOCC1 | -30.4% |
| Cc1ccccc1OCCOCCN1CCCCCC1.O=C(O)C(=O)O | -29.3% |
| CCCN(CCC)CCNC(=O)c1cc2c(-c3ccc(Cl)cc3)nn(C)c2s1 | -65.6% |
| CC(OC(=O)c1cccs1)C(=O)NCc1ccc2c(c1)OCO2 (stereo not shown) | 15.4% |
| O=S(=O)(c1ccc(Br)cc1)c1nc(-c2ccccc2)oc1N1CCOCC1 | -30.7% |
| CC1CN(CC(O)COc2ccc(C(C)C)cc2)CC(C)O1.Cl (stereo not shown) | -14.3% |
| CC(=O)N1CCc2cc(Br)cc(S(=O)(=O)NCCCN3CCC(C)CC3)c21 | -16.8% |
| Cc1ccc(Nc2nc(=O)c3cccnc3s2)c(Br)c1 | 3.27% |
| CC(=O)c1ccc(N2CCN(C(=O)Nc3ccc(C)cc3)CC2)cc1 | -4.03% |
| Cn1c(NC(=O)C[n+]2cc(-c3ccc(Cl)cc3)n3c2CCC3)cc(=O)n(C)c1=O.[Cl-] | 11.3% |
| Cc1cc(C(F)F)n2ncc(C(=O)NCCc3ccc(Cl)cc3)c2n1 | -45% |
| COCCn1nnnc1CN1CCN2CCCC2C1.Cl (stereo not shown) | 3.16% |
| O=C(CCC(=O)N1CCOc2ccc(Cl)cc21)NCc1ccccc1 | -21.7% |
| Cc1cc(C)nc(SCC(=O)N/N=C/c2ccc3c(c2)OCO3)n1 | 8.05% |

| SMILES | hERG current change (%, negative = inhibition) at 10uM |
| --- | --- |
| N#C/C(=C\c1c(N2CCN(Cc3ccccc3)CC2)nc2ccccn2c1=O)S(=O)(=O)c1ccccc1 | 0.944% |
| CC12CCC(=O)N1C(C(=O)NCc1ccc(Cl)cc1Cl)CS2 (stereo not shown) | -0.564% |
| CC1=NN(C(N)=S)C(=O)C1N=Nc1cccc(Cl)c1 (stereo not shown) | 17.2% |
| Cc1ccc(N2C(=O)CC(=O)NC2=O)c(C)c1 | 17.2% |
| CC1CCC2C(=O)N(c3ccc(NC4CCCCC4)c([N+](=O)[O-])c3)C(=O)C2C1 (stereo not shown) | 1.71% |
| COc1ccc(CCNc2ccc(C(CC(N)=O)NC(=O)Cc3ccc(Br)cc3)cc2[N+](=O)[O-])cc1 (stereo not shown) | 4.07% |
| Cc1ccc(NC(=O)NCC2CCN(Cc3cc(C)ccc3Cl)CC2)c(C)c1 | -58.3% |
| CCOC(=O)c1cnc2c(CC)cccc2c1NCCN1CCOCC1 | -44.4% |
| CC(C)NC(=O)Cn1nc(C(F)(F)F)c2c1CCC2 | 7.42% |
| Cc1ccc(C2CC(c3cccc(Br)c3)Nc3nnnn32)cc1 (stereo not shown) | -7.07% |
| Fc1ccc(C2c3[nH]c4ccccc4c3CCN2Cc2ccoc2)cc1 (stereo not shown) | -26.8% |
| COc1ccc(C(NC(N)=O)c2ccccc2)cc1 (stereo not shown) | 10.3% |
| CCCCCn1cc(C(=O)C(=O)N2CCOCC2)c2ccccc21 | -26.3% |
| COc1ccc(OC)c(NC(=O)CCCN2C(=O)C3C4C=CC(C4)C3C2=O)c1 (stereo not shown) | -3.43% |
| CC(C)c1ccc(S(=O)(=O)N2CCN(C(=O)c3ccc(N4CCCC4)c([N+](=O)[O-])c3)CC2)cc1 | -55.1% |
| O=[N+]([O-])c1ccc(O)c(-c2nn[nH]n2)c1 | 1.52% |
| Cc1cc(C)cc(NC(=O)NCC(O)COc2ccc([N+](=O)[O-])cc2)c1 (stereo not shown) | -42.3% |
| CCOC(=O)C1(Cc2ccc(OC)cc2)CCN(C(=O)C2=CCCC2)CC1 | -33.8% |
| Cn1cc(/C=N/NC(=O)c2cccc([N+](=O)[O-])c2)c2ccccc21 | 14.8% |
| CCOC(=O)C(Cc1ccc(OC)c([N+](=O)[O-])c1)NC(=O)CCC(=O)Nc1ccc(OC)cc1 (stereo not shown) | 1.35% |
| CCOC(=O)COn1c(-n2nc(C)cc2C)nc2ccccc2c1=O | 0.487% |

| SMILES | hERG current change (%, negative = inhibition) at 10uM |
| --- | --- |
| Cn1cc(CNCc2cn[nH]c2-c2ccc(F)cc2)c(-c2ccc3c(c2)OCCO3)n1 | -21.6% |
| Cc1ccc([N+](=O)[O-])cc1N=C(c1cccc([N+](=O)[O-])c1)N1CCOCC1 | -26% |
| O=C(OCc1nnc(-c2ccccc2)o1)C1CC(=O)N(c2ccccc2)C1 (stereo not shown) | -21.5% |
| Cc1ccc(N2CC(C(=O)OCc3ccc([N+](=O)[O-])cc3)CC2=O)cc1 (stereo not shown) | -58.5% |
| CC(=O)c1ccc(S(=O)(=O)NCCc2cn3ccc(C)cc3n2)cc1 | -29.9% |
| CCOC(=O)Cc1csc(NC(=O)CSc2nnc(-c3cccnc3)n2Cc2ccco2)n1 | -30.5% |
| CCC(C)(C)n1nnnc1C(c1ccccc1OC)N1CCN(C(=O)c2ccco2)CC1 (stereo not shown) | -32.6% |
| O=C(OCc1nnc(-c2ccc([N+](=O)[O-])cc2)o1)C1CC(=O)N(CCc2ccccc2)C1 (stereo not shown) | -61.7% |
| O=C(c1ccco1)N1CCN(C(=O)C2CC(c3ccc(Cl)cc3)=NO2)CC1 (stereo not shown) | -76.2% |
| COc1ccc(N2CCN(CC(=O)Nc3ccc(SC(F)F)cc3)CC2)cc1 | -76.6% |
| CCS(=O)(=O)N1CCN(Cc2c[nH]c3ccccc23)CC1.O=C(O)C(=O)O | 5.44% |
| Cc1cccc(CCNC(=O)CCS(=O)(=O)c2ccc(Br)cc2)c1 | 8.8% |
| CC(=O)c1ccc(C(=O)NC2CCCN(Cc3ccc(Cl)cc3)C2)s1 (stereo not shown) | -66.4% |
| CCCn1c(C)cc(C(=O)Cn2nnc3ccccc3c2=O)c1C | -34.7% |
| O=C1/C(=C/c2ccccc2F)SC(=S)N1CC(=O)N1CCCCC1c1cccnc1 (stereo not shown) | 1.73% |
| OCCC1CN(Cc2ccc(F)cc2)CCN1CCCc1ccccc1 (stereo not shown) | -68.2% |
| CC(C)OP(=O)(OC(C)C)C(NC(=O)c1ccccc1Br)C(N)=O (stereo not shown) | 3.63% |
| Cc1cnc(CN2CCCC(C(=O)c3ccc4c5c(cccc35)CC4)C2)[nH]1 (stereo not shown) | -31.7% |
| Cc1cc(C2(c3ccc(O)c(C)c3)C(=O)N(C)c3ccc(Br)cc32)ccc1O | -2.28% |
| Cc1ccc(S(=O)(=O)NC(CC(=O)O)c2ccccc2)c(C)c1 (stereo not shown) | 5.52% |
| C=C[C@H]1CN2CC[C@H]1C[C@H]2[C@H](O)c1ccnc2ccccc12 | -34% |

| SMILES | hERG current change (%, negative = inhibition) at 10uM |
| --- | --- |
| CC1(C)C(=O)N(CCN2CCC(C(=O)c3ccc(F)cc3)CC2)c2ccccc21.Cl | -70.5% |
| CC(=O)N1CCN(C(=S)c2cccc([N+](=O)[O-])c2)CC1 | 8.96% |
| COc1ccc(-n2c(COc3ccccc3)nnc2SCc2ccc(C#N)cc2)cc1 | -39.4% |
| O=[N+]([O-])c1ccc(CNc2cccc(Cl)c2)s1 | -28.3% |
| CCOC(=O)C1CCN(C(=O)CCc2ccccc2)CC1 | 2.13% |
| CCC(=O)N1CCN(c2ccccc2NC(=O)c2cccs2)CC1 | -50.4% |
| CC(=O)Nc1cc(C(=O)N2CCc3ccccc3C2)ccc1Sc1ccc(Cl)cc1 | -45% |
| O=C(N/C(=C\c1cccnc1)c1nc2ccccc2[nH]1)c1cccc(Br)c1 | -54.9% |
| CCOc1ccc(C(=O)NCC(=O)N2CCc3ccccc3C2)cc1OCC | 4.5% |
| O=C(CSc1nnc(-c2cccnc2)n1-c1ccccc1)NCc1ccc2c(c1)OCO2 | -69% |
| Cn1c(SCC(=O)N/N=C/c2cc([N+](=O)[O-])ccc2O)nnc1-c1ccccc1 | 10.5% |
| CCN(CC(=O)Nc1c(F)cccc1F)C(=O)c1cccnc1SC | 6.33% |
| CCCC(=O)N1CCN(c2nc3ccc(Cl)cc3s2)CC1 | -70.2% |
| Cc1ccc2[nH]c(=O)c(CC(=O)O)c(-c3ccccc3)c2c1 | 17.7% |
| Cc1ccsc1-c1nc(CN(C)C(C2CC2)C2CC2)c(C)o1 | -76% |
| O=C(Nc1cnn(Cc2ccccc2)c1)c1cc2nc(-c3ccco3)cc(C(F)(F)F)n2n1 | 7.2% |
| O=C(Nc1ccccc1N1CCN(c2ccccc2)CC1)c1ccccc1 | 8.61% |
| CCN(c1ccc(OC)cc1)S(=O)(=O)c1nnc(NC(=O)C2CCCCC2)s1 | 12.2% |
| OC1CCCN(Cc2cn(Cc3ccccc3)nc2-c2cc3ccccc3o2)C1 (stereo not shown) | -44.7% |
